# The supplement of paper PMC4723716
# The full ranking holds about 3,600 compounds; the median of “viability index relative to DMSO control” is about 0.81, and the lowest 2% start at about 0.13. Only a selection was taken, and the lowest values are over-represented in it overall.
# System: Plasmodium falciparum NF54 stage V gametocytes
# Assay: viability index relative to DMSO control (fraction); higher = less gametocyte killing
# Conditions: 1.25 µM, incubation time: 72 h
# 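Further: Saponin-lysis sexual stage assay in serum-free medium: MitoTracker Red CMXRos staining plus saponin, high-content imaging, particle count per well divided by plate mean of DMSO wells.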
row,Compound,viability index
1,O=[N+]([O-])c1ccc(N2CCCN(C(=S)Nc3ccc(F)cc3Br)CC2)nc1,0.261
2,COc1ccccc1NC1=CC(=NS(=O)(=O)c2ccccc2)c2ccccc2C1=O,0.247
3,CC(C)(C)c1ccc(Cn2nnc3c(O)nc(C4CCN(C(=O)c5ccccc5)CC4)nc32)cc1,0.736
4,CCCNC1=C(N(C(C)=O)c2cccc(F)c2)C(=O)c2ccccc2C1=O,0.0245
5,O=C(c1ccccc1)N1CCc2nc(Cc3ccc(F)cc3Cl)sc2C1,0.708
6,O=[N+]([O-])c1ccc(S(=O)(=O)N2CCN(C(=S)NCc3ccccc3)CC2)cc1,0.163
7,CCSC(Cl)=C(NC(=O)c1ccccc1)[P+](c1ccccc1)(c1ccccc1)c1ccccc1,0.0362
8,CCOC(=O)c1c(Cl)nnc(-c2ccccc2)c1-c1ccccc1,0
9,CC(=O)Nc1ccc(-c2nc3c4ccccc4c4ccc(I)cc4c3[nH]2)cc1,0.762
10,c1ccc(CNc2nc(-c3ccccn3)nnc2-c2ccccc2)cc1,0.374
11,Cc1cc(N2CCCCC2)nc2ccc(NC(=O)c3cccc([N+](=O)[O-])c3)cc12,0.787
12,N#Cc1c(-c2ccccc2)cc(N2CCN(C3CCCCC3)CC2)n2c1nc1ccccc12,0.822
13,O=C(CN1CCN(C(=O)c2ccco2)CC1)Nc1cc(C(F)(F)F)ccc1Cl,1.11
14,CN1C(=O)N(C)C2(c3ccccc3)NN3C(=NC12c1ccccc1)SC1=C3C(=O)c2ccccc2C1=O (stereo not drawn),0.0309
15,Cc1cc2nc(NC(=N)N)nc(C)c2cc1C,0.718
16,S=P(OCC1C(COP(=S)(c2ccccc2)c2ccccc2)C1(Cl)Cl)(c1ccccc1)c1ccccc1 (stereo not drawn),0.562
17,CCCC(=O)N1CCN(c2nc(Cc3ccccc3)c3c(c2C#N)CC(C)(C)OC3)CC1,0.568
18,CC(=O)N(C1=C(N(C)C)C(=O)c2ccccc2C1=O)c1ccc(Cl)cc1,0.208
19,O=C(CCCCCN1C(=O)c2cccc3cccc(c23)C1=O)NO,0.853
20,CCN(CC)c1ccc(C=C(C#N)c2nc3ccccc3[nH]2)o1,0.609

row,Compound,viability index
1,CC(C)CN1C(=O)c2ccccc2C(C(=O)Nc2ccc(C(C)C)cc2)C1c1cccs1 (stereo not drawn),0.281
2,COc1ccccc1NC1=CC(=NS(=O)(=O)c2cccs2)c2ccccc2C1=O,0.0154
3,COc1cc(Cl)c(C)cc1NC(=O)C1c2ccccc2C(=O)N(CC(C)C)C1c1cccs1 (stereo not drawn),0.398
4,O=C1C(Nc2ccc(O)cc2)=CC(=NS(=O)(=O)c2cccs2)c2ccccc21,0.306
5,COc1ccc(S(=O)(=O)N=C2C=C(Nc3ccccc3)C(=O)c3ccccc32)cc1,0.232
6,CC(=O)N(C1=C(N2CCCCC2)C(=O)c2ccccc2C1=O)c1ccc(F)cc1,0.721
7,COc1ccc(S(=O)(=O)N=C2C=C(Nc3ccccc3OC)C(=O)c3ccccc32)cc1,0.0579
8,CCC(=O)N(C1=C(NC)C(=O)c2ccccc2C1=O)C(C)C,0.601
9,CC(=O)NC1=NN(C(C)=O)C(c2ccc(Br)cc2)S1 (stereo not drawn),0.944
10,CCOc1ccc(Nc2cc(=O)oc3ccccc23)cc1,0.618
11,CC(C)(C)NC(=S)NN=CC=NNC(=S)NC(C)(C)C,0.299
12,C=CCSc1nnc2c(n1)[nH]c1ccc(OCC)cc12,0.656
13,NC12CC3CC(C1)CC(SSC14CC5CC(CC(N)(C5)C1)C4)(C3)C2,0.11
14,O=C(Nc1ccc(-c2nc3ccccc3[nH]2)cc1)c1ccc(-c2cccc([N+](=O)[O-])c2)o1,0.751
15,COc1cccc(CNc2cc(C(=O)NCCNC(C)=O)cc(S(=O)(=O)N(C)C)c2)c1OC,1.32
16,COc1cc2nc(N3CCN(c4nc(N)c5cc(OC)c(OC)cc5n4)CC3)nc(N)c2cc1OC,0.0192
17,c1ccc2c(c1)[nH]c1c(NCCN3CCCCC3)ncnc12,1.09
18,CC1CCN(C(=O)C(C)N(c2ccccc2)S(C)(=O)=O)CC1 (stereo not drawn),0.917
19,Cc1oc2c(c1C(=O)NC1CCS(=O)(=O)C1)C(=O)c1ccccc1C2=O (stereo not drawn),0.0502
20,O=C1CC(c2cccc([N+](=O)[O-])c2)c2cc3c(cc2N1)OCO3 (stereo not drawn),0.839

row,Compound,viability index
1,CC(=O)N(C1=C(N(C)C)C(=O)c2ccccc2C1=O)c1ccc(Cl)c(Cl)c1,0.257
2,Cc1cc(C)n(-c2ccc(NC(=O)C3CCN(Cc4cc(C)c(C)o4)CC3)cc2)n1,0.926
3,CC(=O)N(C1=C(N2CCCC2)C(=O)c2ccccc2C1=O)c1ccc(F)c(F)c1,0.743
4,CC(NCCCN(C)C)c1cc(C(C)(C)C)cc2c1CCC2(C)C (stereo not drawn),0.283
5,Cc1nc2ncccn2c1-c1csc(Nc2ccccn2)n1,1.06
6,CC1CCN(c2nncc3ccccc23)CC1,0.777
7,COc1cc2c(-c3cc(Br)ccc3O)nc3c(c(Cc4ccccc4)nn3-c3ccccc3)c2cc1OC,0.595
8,Cc1c(Cl)cccc1NC(=O)CCC(=O)NNC(=O)c1ccccc1,0.9
9,CCOc1ccccc1NC(=O)Cn1c(=O)n(Cc2ccccc2)c(=O)c2c(C)c(C(=O)N(C)C)sc21,0.83
10,CCOC(=O)C1=C(C)NC2=C(C(=O)C(C(=O)OCC)C(c3ccc(OC)cc3)C2)C1c1ccc(OC)c(OC)c1 (stereo not drawn),0.683
11,Cc1ccc(-c2nc3cc(NC(=O)c4ccc(Cl)cc4Cl)ccc3o2)cc1,1.32
12,COc1cccc(OC)c1C(=O)Oc1cccc2ccc(C)nc12,0.706
13,O=C(Nc1nc(-c2ccccn2)cs1)c1ccc(Oc2ccc(C(=O)Nc3nc(-c4ccccn4)cs3)cc2)cc1,0.00826
14,O=[N+]([O-])c1ccc(Nc2nc(NN=Cc3ccccc3I)nc(Nc3ccccc3)n2)cc1,0.985
15,Cc1ccc2c(c1)C(C)(c1ccc(Cl)cc1)CC(C)(C)N2C(=O)COc1ccc2ccccc2c1 (stereo not drawn),0.826
16,COc1cccc(OC)c1C(=O)Nc1cc(C(F)(F)F)ccc1Cl,0.971
17,Cc1cc(C)cc(NC2=C(N)C(=O)c3ccccc3C2=O)c1,0.707
18,CC1(C)C2CCC(C2)C1(C)NC(=S)NN=Cc1ccccn1 (stereo not drawn),0.0373
